Results reported in PubChem BioAssay.
Activity calls are given as the source filed them.

How the values were obtained:
[1] = E. coli DRC41 culture turbidity changes, primary screen, E. coli filamentation inducer project, strain DRC41, OD650, 48 h (AID 1152);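 also: E. coli MC1000 strain DRC41 lacking acrAB efflux pump and sulA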; conditions: E. coli DRC41 (acrAB sulA), higher = more signal, called active from +8 up or from −8 down
[2] = small-molecule binders of probe aLefty1, primary screen, biochemical, small-molecule microarray, 635/667 nm fluorescence (AID 1153); conditions: higher = more signal;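 also: score merges spot fluorescence with signal-to-noise ratio from the scanned slide images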
[3] = PSAC antagonists in infected red cells, primary screen, cell-based, P. falciparum Indochina, OD700, 1 h (AID 1154); conditions: P. falciparum Indochina infected RBC osmotic lysis, higher = more signal, called active from +8 up or from −8 down
[4] = PSAC antagonists in infected red cells, primary screen, cell-based, P. falciparum Indochina, OD700, 2 h (AID 1155);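 also: lysis reports solute entry through the parasite surface anion channel PSAC; channel blockers reduce lysis of infected cells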; conditions: P. falciparum Indochina infected erythrocytes, osmotic lysis OD700; higher = more signal, called active from +8 up or from −8 down
[5] = osmotic lysis modulators in infected erythrocytes, primary screen, PSAC antagonist project, cell-based, P. falciparum Indochina, OD700, 3 h (AID 1156); conditions: higher = more signal, called active from +8 up or from −8 down
[6] = PSAC antagonists in infected red cells, primary screen, cell-based, P. falciparum Indochina, OD700, 18 h (AID 1157); conditions: P. falciparum Indochina infected erythrocytes, osmotic lysis OD700, 18 h; higher = more signal, called active from +8 up or from −8 down
[7] = modulators of S6 phosphorylation in cells, primary screen, cell-based, A549, cytoblot, luminescence, serum-stimulated (AID 1158); conditions: A549 phospho-S6 cytoblot, 5 h, higher = more signal;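 also: serum-stimulated A549 lung adenocarcinoma cells; signal is phosphorylated S6 detected by cytoblot immunostaining with HRP secondary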
[8] = target: NADPH oxidase 2 (Homo sapiens) (UniProt P04839); experiment: NOX2-dependent H2O2 signal modulators, primary screen, NOX inhibitor project, cell-based, HEK293-NOX2, PMA-stimulated, Amplex Red fluorescence (AID 1159); conditions: 45 min, higher = more signal, called active from +8 up or from −8 down; also: test concentration not given here
[9] = target: NADPH oxidase 4 (Homo sapiens) (UniProt Q9NPH5); experiment: NOX4-dependent H2O2 signal modulators, primary screen, NOX inhibitor project, cell-based, HEK293-NOX4, tetracycline-induced, Amplex Red fluorescence (AID 1160); conditions: 45 min, higher = more signal, called active from +8 up or from −8 down
[10] = target: NADPH oxidase 5 (Homo sapiens) (UniProt Q96PH1); experiment: NOX5-dependent H2O2 signal modulators, primary screen, NOX inhibitor project, cell-based, HEK293-NOX5, Amplex Red fluorescence (AID 1161); conditions: HEK293-NOX5, ionomycin, 45 min, higher = more signal
NADPH oxidase 5 (Homo sapiens), sequence (Q96PH1 whole entry, looked up): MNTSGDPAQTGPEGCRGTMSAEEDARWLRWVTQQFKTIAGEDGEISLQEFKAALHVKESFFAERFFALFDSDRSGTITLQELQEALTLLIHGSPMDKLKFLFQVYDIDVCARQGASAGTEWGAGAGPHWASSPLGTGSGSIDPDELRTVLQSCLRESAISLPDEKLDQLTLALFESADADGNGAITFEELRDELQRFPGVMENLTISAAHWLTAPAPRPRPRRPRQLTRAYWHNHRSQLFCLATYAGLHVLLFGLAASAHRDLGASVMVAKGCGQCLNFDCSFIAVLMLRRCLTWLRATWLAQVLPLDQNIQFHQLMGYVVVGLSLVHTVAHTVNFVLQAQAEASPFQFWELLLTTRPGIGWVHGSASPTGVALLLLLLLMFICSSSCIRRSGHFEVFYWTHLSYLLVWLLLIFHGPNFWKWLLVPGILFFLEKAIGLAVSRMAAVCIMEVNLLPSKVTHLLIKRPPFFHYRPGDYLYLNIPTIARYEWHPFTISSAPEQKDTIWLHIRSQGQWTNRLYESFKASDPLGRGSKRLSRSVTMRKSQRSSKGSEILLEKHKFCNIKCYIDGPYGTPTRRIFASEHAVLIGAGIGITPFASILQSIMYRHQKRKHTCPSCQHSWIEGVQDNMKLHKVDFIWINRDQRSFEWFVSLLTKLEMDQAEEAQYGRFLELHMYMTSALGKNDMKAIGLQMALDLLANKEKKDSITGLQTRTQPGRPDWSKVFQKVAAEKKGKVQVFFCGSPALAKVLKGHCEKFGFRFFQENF

NADPH oxidase 4 (Homo sapiens), sequence (Q9NPH5 whole entry, looked up): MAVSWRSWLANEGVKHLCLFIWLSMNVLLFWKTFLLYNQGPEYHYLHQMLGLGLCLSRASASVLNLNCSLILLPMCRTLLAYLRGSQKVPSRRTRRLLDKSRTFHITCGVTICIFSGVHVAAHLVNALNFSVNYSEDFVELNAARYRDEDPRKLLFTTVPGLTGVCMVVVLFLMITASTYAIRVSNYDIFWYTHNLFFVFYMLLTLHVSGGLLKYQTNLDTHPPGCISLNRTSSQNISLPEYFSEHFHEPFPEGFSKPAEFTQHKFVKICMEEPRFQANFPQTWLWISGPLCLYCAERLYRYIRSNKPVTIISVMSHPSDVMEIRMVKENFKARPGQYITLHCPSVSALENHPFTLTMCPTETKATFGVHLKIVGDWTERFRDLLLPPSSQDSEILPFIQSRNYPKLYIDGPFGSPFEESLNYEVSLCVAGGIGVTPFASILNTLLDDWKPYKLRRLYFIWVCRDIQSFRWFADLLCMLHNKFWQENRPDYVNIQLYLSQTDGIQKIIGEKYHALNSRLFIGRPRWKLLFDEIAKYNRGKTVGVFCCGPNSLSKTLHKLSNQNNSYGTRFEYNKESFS
NADPH oxidase 2 (Homo sapiens), sequence (P04839 whole entry, looked up): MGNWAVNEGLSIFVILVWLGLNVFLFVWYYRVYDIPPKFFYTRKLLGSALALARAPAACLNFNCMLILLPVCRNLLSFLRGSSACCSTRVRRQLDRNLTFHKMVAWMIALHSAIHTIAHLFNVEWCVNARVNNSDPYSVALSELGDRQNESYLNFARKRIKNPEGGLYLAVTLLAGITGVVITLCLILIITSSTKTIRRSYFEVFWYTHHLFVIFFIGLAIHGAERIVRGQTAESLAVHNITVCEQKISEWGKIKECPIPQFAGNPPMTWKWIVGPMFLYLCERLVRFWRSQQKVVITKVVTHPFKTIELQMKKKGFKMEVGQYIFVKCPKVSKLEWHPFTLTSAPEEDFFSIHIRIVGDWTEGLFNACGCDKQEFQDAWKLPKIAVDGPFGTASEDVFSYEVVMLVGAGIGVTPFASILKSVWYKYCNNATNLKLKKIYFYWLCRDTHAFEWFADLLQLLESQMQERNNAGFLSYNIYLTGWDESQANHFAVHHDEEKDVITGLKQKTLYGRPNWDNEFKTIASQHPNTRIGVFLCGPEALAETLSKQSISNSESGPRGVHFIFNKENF

| Compound | z-score [1] | composite z-score [2] | z-score [3] | z-score [4] | z-score [5] | z-score [6] | z-score [7] | z-score [8] | z-score [9] | z-score [10] |
| --- | --- | --- | --- | --- | --- | --- | --- | --- | --- | --- |
| CC(C)C(=C=CC[C@H](O)c1ccccc1OCCO)CCO | -0.42 (inactive) | -0.0576 | 2.08 (inactive) | -0.0743 (inactive) | -0.163 (inactive) | 0.013 (inactive) | -0.2 | -0.353 (inactive) | 0.323 (inactive) | -0.738 |
| COC(=O)[C@@]1(Cc2ccc(F)cc2)[C@H]2c3cc(C(=O)N(C)C)n(CCCNc4ccc(C(F)(F)F)cc4Cl)c3C[C@H]2CN1C(=O)c1ccccc1 | -1.74 (inactive) | 0.634 | 1.36 (inactive) | 0.986 (inactive) | 0.277 (inactive) | 1.33 (inactive) | -0.0991 | 0.844 (inactive) | 0.619 (inactive) | 0.897 |
| Cc1ccc(F)cc1S(=O)(=O)N[C@@H]1CCN(Cc2ccc(C(F)(F)F)cc2)C1 | -5.36 (inactive) | -0.152 | 4.85 (inactive) | 1.15 (inactive) | 0.129 (inactive) | 0.624 (inactive) | -0.147 | -0.344 (inactive) | -1.19 (inactive) | -2 |
| NC(=O)NCC#Cc1ccc2c(c1)[C@]1(C(=O)N2)[C@H](c2ccc(O)cc2)N2[C@H](c3ccccc3)[C@H](c3ccccc3)OC(=O)[C@H]2[C@@H]1C(=O)N1CCN(c2ncccn2)CC1 | 0.642 (inactive) | 0.266 | 1.36 (inactive) | 0.747 (inactive) | 0.458 (inactive) | 0.565 (inactive) | -0.0168 | 1.06 (inactive) | 0.478 (inactive) | 1.68 |
| C#C[C@H]1Oc2ccccc2S(=O)(=O)N2CCC[C@@H]12 | -0.789 (inactive) | -0.106 | 0.264 (inactive) | 0.276 (inactive) | 0.0691 (inactive) | 0.0594 (inactive) | 0.213 | 0.281 (inactive) | -1.29 (inactive) | -0.494 |
| [N-]=[N+]=NCc1ccccc1[C@H]1OC(c2ccc(OCCCO)cc2)=N[C@@]1(Cc1ccccc1)C(=O)NCC(O)CO (stereo not given in full) | -0.112 (inactive) | 1.61 | 25.4 (active) | 12.1 (active) | 1.87 (inactive) | 1.67 (inactive) | -0.09 | 0.046 (inactive) | 0.497 (inactive) | -0.796 |
| C=C(C(=O)CC[C@@H](OC(=O)c1cccnc1)c1ccc(OCCO)cc1)C(C)C | -1.07 (inactive) | 0.0043 | 3.66 (inactive) | 2.48 (inactive) | -6.06 (inactive) | 0.822 (inactive) | -0.917 | -4.23 (inactive) | -1.19 (inactive) | -1.6 |
| O=C1[C@H]2C=C(Br)[C@H](C[C@@H]2OCCOCCO)[C@@]12CO2 | -0.927 (inactive) | -0.276 | 0.658 (inactive) | 0.276 (inactive) | -0.0195 (inactive) | 0.0588 (inactive) | -0.391 | 1.36 (inactive) | 0.561 (inactive) | 0.0214 |
| O=C1C2C=CC(C(O)c3ccccn3)N(Nc3ccccc3F)C2C(=O)N1c1ccccc1 (stereo not given) | -0.882 (inactive) | -0.133 | 0.671 (inactive) | 0.571 (inactive) | 0.42 (inactive) | 1.19 (inactive) | -0.725 | -1.63 (inactive) | -3.57 (inactive) | -1.54 |
| O=C1O[C@H](c2ccccc2)[C@H](c2ccccc2)N2[C@H]1[C@@H](C(=O)NC[C@H](O)c1ccccc1)[C@]1(C(=O)Nc3ccc(C#CC4=CCCCC4)cc31)[C@H]2c1ccc(O)cc1 | 1.8 (inactive) | -0.0418 | 1.35 (inactive) | 0.393 (inactive) | -0.693 (inactive) | -0.521 (inactive) | 1.98 | 2.08 (inactive) | 0.754 (inactive) | -0.0561 |
| COc1ccc([Si](C)(C)[C@H]2[C@H](CC(=O)N3CCC[C@H]3CO)O[C@@]3(C(=O)N(Cc4cccc(N5CCC5=O)c4)c4ccccc43)[C@@H]2C)cc1 | 0.689 (inactive) | 0.233 | 6.65 (inactive) | 1.06 (inactive) | 1.47 (inactive) | 0.696 (inactive) | 0.249 | 1.91 (inactive) | 0.777 (inactive) | 4.69 |
| O=C1OCCC/C=C\[C@H]2OC34C=CCN(CCN5CCOCC5)C(=O)[C@H]3N(CCO)C(=O)[C@@H]4C12 (stereo not given in full) | 0.216 (inactive) | -0.231 | 0.588 (inactive) | 0.921 (inactive) | 0.723 (inactive) | 0.382 (inactive) | -0.364 | 0.61 (inactive) | -0.342 (inactive) | 0.494 |
| COC(=O)[C@@]1(Cc2ccc(OC)cc2)[C@H]2c3cc(C(=O)N(C)C)n(Cc4ccc(OC)c(OC)c4)c3C[C@H]2CN1C(=O)c1ccccc1 | -1.86 (inactive) | 1.14 | 2.55 (inactive) | 0.807 (inactive) | 0.804 (inactive) | 1.23 (inactive) | -0.574 | 0.178 (inactive) | 1.13 (inactive) | 2.18 |
